PubChem BioAssay (NCI)
Several values for one entry are separate records, joined by “and”; a condition that tells them apart may be missing. Equal values may be shown once. About 83,000 compounds went through this panel and 20% of them were active in at least one assay; those are over-represented in the sample as a whole.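 48-hour exposure, single concentration, 96-well plates; percent growth endpoint where 0 means no net growth. Active: below 10.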 Unmarked numbers belong to inactive results. Activity calls are given as the source filed them.

Tested on: M14 melanoma
Test: NCI-60 one-dose screen, 48 h (100 = growth as untreated, 0 = no growth, -100 = all killed)
Details: 10 µM unless noted

Row | SMILES | growth
1 | Cc1c(C(C)(C)O)cn2ncnc(Oc3ccc(NC(=O)Nc4ccc(Cl)c(C(F)(F)F)c4)cc3)c12 | 36.7%
2 | Cc1ccc(C(=O)N(CCCN)[C@@H](c2nc3cc(Cl)ccc3c(=O)n2Cc2ccccc2)C(C)C)cc1 | -65.2% (active)
3 | O=c1ccc2nc(-c3ccccn3)nn(-c3ccccc3)c-2c1 | 90.3%
4 | COc1ccc(-c2ccc(-c3ccc(C(=N)N)cn3)o2)cc1Cl | 31.8%
5 | Cc1ccc(Nc2nc(-c3cc(O)c(C)c(C)c3O)cs2)cc1 | 96.6%
6 | COC(=O)/C=C1/SC(N2N=C(c3cccs3)CC2c2ccc(F)cc2)=NC1=O (stereo not drawn) | 50.8%
7 | COC(=O)c1[nH]nc(OC)c1C1(C(C#N)c2nc3ccccc3s2)CCCc2ccccc21 (stereo not drawn) | 95.2%
8 | CCOC(=O)c1c(-c2ccc(C)cc2)c(C#N)c(=O)n(-c2cccc(C(F)(F)F)c2)c1N | 106%
9 | COc1cc2nc3cc([N+](=O)[O-])ccc3c(NCCNCC(C)(C)O)c2cc1OC | -75.7% (active)
10 | Cc1ccc(C(=O)Nc2ccc(CN3CCN(C)CC3)c(C(F)(F)F)c2)cc1C#Cc1cnc(N)cc1C#N | -80.8% (active)
11 | OCCN1CCN(CC/C=C2\c3ccccc3Sc3ccc(Cl)cc32)CC1 | -98.7% (active) and -88.3% (active)
12 | CCCCCCNC(=O)Oc1ccc(/C(=C(/CC)Cc2ccccc2)c2ccc(OCCCN(C)C)cc2)cc1 | 85.2%
13 | O=c1cc(N/N=C/c2ccc(F)cc2)c2cc(Cl)ccc2[nH]1 | 81.2%
14 | O=C(Nc1ccccc1C(=O)N/N=C(\c1ccccc1)c1ccccn1)c1ccccc1 | -12.9% (active)
15 | FC(F)(F)Sc1ccc(/C=C/c2cc(/C=C/c3ccc(SC(F)(F)F)cc3)n(-c3ccccc3)n2)cc1 | 95.2%
16 | Cc1ccc(-c2nc3nc(-c4ccc(Cl)cc4)nc(N4CCCNCC4)c3o2)cc1 | -75.9% (active)
17 | CN1CCN(c2ccc(/C=C/C(=O)c3ccc(O)cc3)cc2)CC1 | 95.8%
18 | COc1ccc(/C(C)=C(\c2ccc(OCCN3CCOCC3)cc2)c2ccc(OC(=O)C3CCCCC3)cc2)cc1 | 102%
19 | CS(=O)(=O)Nc1cc(-c2ccc3ncnc(Nc4ccc(F)c(Cl)c4)c3c2)cnc1Cl | 5.92% (active)

Row | SMILES | growth
20 | CCOc1ccc(C(=O)Cc2ccccc2)cc1 | 114% and 106%
21 | CCCc1cc(C(N)=S)ccn1 | 102%
22 | COc1ccc(-c2ccc(-c3ccc(C(=N)N)cn3)s2)cc1Cl | -81.7% (active)
23 | Nc1nc(CSc2n[nH]c(N)n2)nc(Nc2ccccc2)n1 | 105%
24 | COC(=O)c1nc(-c2ccccc2)oc1S(=O)(=O)N(C)CCO | 41.1%
25 | Nc1nc(Cl)nc2c1ncn2C1OC(CO)C(O)C1O (stereo not drawn) | -14% (active) and 4.59% (active)
26 | Cc1ccc(NC(=O)c2sc3nc(C)c(C(=O)c4ccccc4)cc3c2N)cc1 | 82.7%
27 | O=Nc1ccc(NO)c2ccccc12 | 99.2% and 93.7%
28 | N=C1/C(=C2\NC3C=CC=CC3S2)C(c2ccc(Cl)cc2)C2C(=O)N(c3ccccc3)C(=S)N12 (stereo not drawn) | 102%
29 | COc1cccc(C2C(C#N)=C(N)Oc3cc(OCCCCCC[P+](c4ccccc4)(c4ccccc4)c4ccccc4)ccc32)c1 (stereo not drawn) | -49.7% (active)
30 | C=C1CC[C@@H]2[C@](C)(COC(C)=O)[C@H](OC(C)=O)CC[C@@]2(C)[C@@H]1CC(Nc1ccc(S(=O)(=O)Nc2nccs2)cc1)C1=CCOC1=O (stereo partly drawn) | 8.12% (active)
31 | CCNC(=O)Oc1ccc(/C(=C(/C)Cc2ccc(OC)cc2)c2ccc(OCCN(CC)CC)cc2)cc1 | -63.6% (active)
32 | O=C1OCC2=C1C(c1cccc(C(F)(F)F)c1)c1cc3c(cc1N2CCO)CCC3 (stereo not drawn) | 0.275% (active)
33 | O=C(Nc1ccc2ccccc2c1)c1cc2ccccc2cc1O | 99%
34 | CCOC(=O)c1nnn(Cc2cc(=O)oc3c2ccc2ccccc23)c1C | 98.1%
35 | CCC(=O)Oc1cc(Cl)c(Cl)cc1Cl | 99.5%
36 | COc1ccc(C(=O)c2ccc(OC)c(OC)c2OC)cc1 | 24.5% and 16.9%
37 | Cn1cc(-c2nonc2-c2cn(C)c3ccc(Br)cc23)c2ccccc21 | 17.7%
38 | CC(C)(C)c1cc(NC(=O)Nc2ccc(-c3cn4c(n3)sc3cc(OCCN5CCOCC5)ccc34)cc2)no1 | 37.4% and 24%
